Consider two sequences from publication PMC7862700, “An all-to-all approach to the identification of sequence-specific readers for epigenetic DNA modifications on cytosine”.

Common to all, as to assay: DAPPL (digital affinity profiling via proximity ligation, sequencing); 10 mM Tris-HCl pH 7.5, 50 mM NaCl, 1 mM DTT, 4% glycerol, room temperature, 30 min; GST-TFs on glutathione beads, 16-mer random dsDNA library, 0.1% formaldehyde crosslink after washing; high values mean tight binding
Common to all, as to details: protein: recombinant; tags: N-terminal GST; dsDNA, one strand shown

The target in assay [1] is T1, ELK1 (Homo sapiens, UniProt P19419 1-428).
T1 sequence: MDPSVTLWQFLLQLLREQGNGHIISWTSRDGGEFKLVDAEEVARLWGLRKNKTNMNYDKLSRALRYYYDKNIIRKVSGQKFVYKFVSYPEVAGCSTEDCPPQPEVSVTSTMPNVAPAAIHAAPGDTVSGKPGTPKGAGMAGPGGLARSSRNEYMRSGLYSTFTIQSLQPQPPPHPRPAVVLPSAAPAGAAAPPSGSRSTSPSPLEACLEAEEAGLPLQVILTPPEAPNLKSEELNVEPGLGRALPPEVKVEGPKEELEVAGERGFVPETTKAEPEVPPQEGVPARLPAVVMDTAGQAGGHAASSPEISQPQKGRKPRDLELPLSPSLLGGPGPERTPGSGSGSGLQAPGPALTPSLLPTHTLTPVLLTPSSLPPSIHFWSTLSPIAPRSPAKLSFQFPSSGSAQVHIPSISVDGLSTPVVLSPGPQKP
The method in brief: (§1)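 Sequencing on an Illumina NextSeq500 followed washing, crosslinking with 0.1% formaldehyde, proximity ligation (BsaI/T4 ligase, 1 h, 37 °C) and PCR amplification of pools that had been incubated for 30 min at room temperature with 200 nmole of a random double-stranded 16-mer DNA library in Tris/NaCl/DTT/glycerol buffer. Each pool held DNA-barcoded human transcription factors, expressed in yeast as GST fusions and captured on glutathione beads, plus a tag-only sample. Binding signal is a hexamer's read frequency for a factor divided by its frequency in the tag-only sample.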

The target of assay [2] is T2, GABPA (Homo sapiens, UniProt Q06546 1-454).
T2 sequence: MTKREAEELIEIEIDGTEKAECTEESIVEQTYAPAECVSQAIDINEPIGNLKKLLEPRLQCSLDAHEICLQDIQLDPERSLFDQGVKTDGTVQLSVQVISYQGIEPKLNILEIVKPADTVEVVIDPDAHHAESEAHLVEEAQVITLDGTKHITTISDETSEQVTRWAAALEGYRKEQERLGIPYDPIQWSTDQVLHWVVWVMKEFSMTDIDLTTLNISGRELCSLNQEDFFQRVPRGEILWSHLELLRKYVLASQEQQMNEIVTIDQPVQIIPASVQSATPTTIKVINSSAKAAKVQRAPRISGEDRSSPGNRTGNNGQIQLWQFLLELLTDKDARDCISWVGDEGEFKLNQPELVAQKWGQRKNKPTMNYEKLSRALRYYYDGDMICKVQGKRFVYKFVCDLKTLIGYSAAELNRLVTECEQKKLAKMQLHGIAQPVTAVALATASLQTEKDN
A digest of the protocol: as §1

The target in assay [3] is T3, ERG (Homo sapiens, UniProt P11308 1-479).
T3 sequence: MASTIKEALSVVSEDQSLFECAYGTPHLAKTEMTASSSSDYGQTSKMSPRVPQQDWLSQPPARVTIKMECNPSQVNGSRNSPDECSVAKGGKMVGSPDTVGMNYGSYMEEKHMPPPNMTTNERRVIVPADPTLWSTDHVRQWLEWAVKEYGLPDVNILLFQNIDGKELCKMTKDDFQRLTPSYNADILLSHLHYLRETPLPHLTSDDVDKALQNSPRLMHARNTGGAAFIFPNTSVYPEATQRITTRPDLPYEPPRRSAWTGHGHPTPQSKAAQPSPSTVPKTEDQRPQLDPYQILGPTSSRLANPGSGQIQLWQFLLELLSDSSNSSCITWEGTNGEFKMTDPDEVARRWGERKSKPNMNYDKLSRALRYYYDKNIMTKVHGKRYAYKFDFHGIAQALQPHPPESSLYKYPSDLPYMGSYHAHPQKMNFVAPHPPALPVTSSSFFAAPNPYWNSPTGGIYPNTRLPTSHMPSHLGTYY
A digest of the protocol: as §1

The target in assay [4] is ELF1 (Homo sapiens, UniProt P32519 1-619). A digest of the protocol:
as §1

Assay [5] addresses T4, EHF (Homo sapiens, UniProt Q9NZC4 1-300).
T4 sequence: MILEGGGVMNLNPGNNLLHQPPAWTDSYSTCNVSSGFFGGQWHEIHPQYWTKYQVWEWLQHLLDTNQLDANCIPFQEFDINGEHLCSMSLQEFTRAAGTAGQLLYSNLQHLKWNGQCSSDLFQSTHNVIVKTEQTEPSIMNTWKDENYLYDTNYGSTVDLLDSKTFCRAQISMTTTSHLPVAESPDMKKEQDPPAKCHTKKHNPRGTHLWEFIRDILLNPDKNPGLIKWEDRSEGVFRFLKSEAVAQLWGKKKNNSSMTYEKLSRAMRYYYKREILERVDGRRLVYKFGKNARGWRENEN
A digest of the protocol: as §1

In assay [6] the target is SPIB (Homo sapiens, UniProt Q01892 1-262). The method in brief: as §1
Chain of SPIB (Q01892 whole entry): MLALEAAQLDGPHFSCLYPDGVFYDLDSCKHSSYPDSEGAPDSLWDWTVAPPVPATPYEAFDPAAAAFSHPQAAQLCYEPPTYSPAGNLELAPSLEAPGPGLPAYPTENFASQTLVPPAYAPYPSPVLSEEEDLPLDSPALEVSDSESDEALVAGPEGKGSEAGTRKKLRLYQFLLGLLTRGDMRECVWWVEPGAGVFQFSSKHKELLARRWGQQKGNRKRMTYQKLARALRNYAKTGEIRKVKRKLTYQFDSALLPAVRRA
For assay [7], the target named is ETV5 (Homo sapiens, UniProt P41161 1-510). A digest of the protocol:
as §1

Assay [8] addresses T5, SPIC (Homo sapiens, UniProt Q8N5J4 1-248).
T5 sequence: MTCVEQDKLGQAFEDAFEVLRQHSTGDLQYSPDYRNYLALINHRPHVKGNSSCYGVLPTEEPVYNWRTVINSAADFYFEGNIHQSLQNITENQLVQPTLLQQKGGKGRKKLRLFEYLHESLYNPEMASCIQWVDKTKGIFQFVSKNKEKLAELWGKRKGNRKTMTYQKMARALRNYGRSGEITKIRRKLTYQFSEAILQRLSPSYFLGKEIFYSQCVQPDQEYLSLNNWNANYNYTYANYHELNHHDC
The method in brief:
as §1

Assay [9] deals with ELF4 (Homo sapiens, UniProt Q99607 1-663). A digest of the protocol:
as §1

The target in assay [10] is T6, ELK4 (Homo sapiens, UniProt P28324-2 1-405).
T6 sequence: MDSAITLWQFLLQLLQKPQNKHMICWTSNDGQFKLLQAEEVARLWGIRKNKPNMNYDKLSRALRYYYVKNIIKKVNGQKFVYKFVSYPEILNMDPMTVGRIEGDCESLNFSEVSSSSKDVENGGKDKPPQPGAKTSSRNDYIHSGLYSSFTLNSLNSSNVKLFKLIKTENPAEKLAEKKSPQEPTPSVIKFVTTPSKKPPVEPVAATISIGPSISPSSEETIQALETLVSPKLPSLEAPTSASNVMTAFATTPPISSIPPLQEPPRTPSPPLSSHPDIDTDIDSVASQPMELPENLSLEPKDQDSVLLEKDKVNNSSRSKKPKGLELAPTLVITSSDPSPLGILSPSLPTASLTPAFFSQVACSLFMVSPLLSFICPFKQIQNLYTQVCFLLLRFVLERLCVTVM
The method in brief: as §1

Assay [11] has as its target T7, ELF3 (Homo sapiens, UniProt P78545 1-371).
T7 sequence: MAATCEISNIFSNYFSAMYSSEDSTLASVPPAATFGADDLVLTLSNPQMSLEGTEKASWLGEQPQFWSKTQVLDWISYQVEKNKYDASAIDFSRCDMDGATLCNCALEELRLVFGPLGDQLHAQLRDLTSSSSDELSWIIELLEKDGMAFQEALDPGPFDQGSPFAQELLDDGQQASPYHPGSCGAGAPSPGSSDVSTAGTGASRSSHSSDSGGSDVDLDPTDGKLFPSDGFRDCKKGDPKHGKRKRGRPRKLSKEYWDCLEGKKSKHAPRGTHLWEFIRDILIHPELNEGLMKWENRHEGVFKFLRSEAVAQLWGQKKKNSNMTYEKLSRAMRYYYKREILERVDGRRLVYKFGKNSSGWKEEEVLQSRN
The method in brief: as §1

Assay [12] deals with T8, ETV3L (Homo sapiens, UniProt Q6ZN32 1-361).
T8 sequence: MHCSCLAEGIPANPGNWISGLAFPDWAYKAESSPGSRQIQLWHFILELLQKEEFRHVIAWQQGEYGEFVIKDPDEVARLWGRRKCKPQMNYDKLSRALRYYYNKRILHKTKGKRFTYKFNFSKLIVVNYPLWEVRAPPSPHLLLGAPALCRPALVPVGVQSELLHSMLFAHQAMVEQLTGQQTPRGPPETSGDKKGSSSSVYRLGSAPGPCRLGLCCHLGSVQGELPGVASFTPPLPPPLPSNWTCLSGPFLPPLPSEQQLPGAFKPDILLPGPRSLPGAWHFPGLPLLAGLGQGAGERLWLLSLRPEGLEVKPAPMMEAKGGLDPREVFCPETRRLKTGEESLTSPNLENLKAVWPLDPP
The method in brief:
as §1

Assay [13] has as its target T9, SPDEF (Homo sapiens, UniProt O95238 1-335).
T9 sequence: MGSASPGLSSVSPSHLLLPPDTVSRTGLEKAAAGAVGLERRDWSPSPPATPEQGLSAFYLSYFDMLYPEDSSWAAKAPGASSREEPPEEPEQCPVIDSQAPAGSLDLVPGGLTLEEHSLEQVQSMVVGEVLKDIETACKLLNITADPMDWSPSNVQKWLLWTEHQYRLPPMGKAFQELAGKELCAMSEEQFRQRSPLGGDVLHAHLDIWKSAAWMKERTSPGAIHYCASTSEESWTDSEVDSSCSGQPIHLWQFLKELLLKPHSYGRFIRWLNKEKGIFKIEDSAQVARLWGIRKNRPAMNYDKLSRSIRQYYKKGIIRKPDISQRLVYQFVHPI
The method in brief: as §1

Assay [14] addresses T10, ETV7 (Homo sapiens, UniProt Q9Y603 1-341).
T10 sequence: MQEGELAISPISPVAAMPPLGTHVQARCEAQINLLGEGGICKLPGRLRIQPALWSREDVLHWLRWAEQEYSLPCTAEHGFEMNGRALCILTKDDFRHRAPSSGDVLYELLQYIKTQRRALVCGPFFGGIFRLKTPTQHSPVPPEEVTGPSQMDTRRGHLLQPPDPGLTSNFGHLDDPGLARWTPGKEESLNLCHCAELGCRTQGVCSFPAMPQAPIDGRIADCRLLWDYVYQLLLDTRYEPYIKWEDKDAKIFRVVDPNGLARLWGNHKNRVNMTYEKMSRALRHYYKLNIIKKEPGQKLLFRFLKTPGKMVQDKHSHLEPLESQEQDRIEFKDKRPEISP
A digest of the protocol: as §1

Assay [15] has as its target ETV6 (Homo sapiens, UniProt P41212 1-452). A digest of the protocol:
as §1

Assay [16] has as its target T11, ELK3 (Homo sapiens, UniProt P41970 1-407).
T11 sequence: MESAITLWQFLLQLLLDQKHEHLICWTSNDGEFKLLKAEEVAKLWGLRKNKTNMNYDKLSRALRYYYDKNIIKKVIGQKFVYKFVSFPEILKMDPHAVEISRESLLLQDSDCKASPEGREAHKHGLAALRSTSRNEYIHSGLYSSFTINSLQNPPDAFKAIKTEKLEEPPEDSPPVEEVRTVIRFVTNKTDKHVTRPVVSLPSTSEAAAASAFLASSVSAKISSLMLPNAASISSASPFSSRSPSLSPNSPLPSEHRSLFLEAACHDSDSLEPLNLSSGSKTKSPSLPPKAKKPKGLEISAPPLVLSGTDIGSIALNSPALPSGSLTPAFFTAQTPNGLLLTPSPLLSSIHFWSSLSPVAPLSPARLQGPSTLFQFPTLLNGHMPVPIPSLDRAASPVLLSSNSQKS
A digest of the protocol:
as §1

Assay [17] concerns the target T12, ETV3 (Homo sapiens, UniProt P41162-2 1-143).
T12 sequence: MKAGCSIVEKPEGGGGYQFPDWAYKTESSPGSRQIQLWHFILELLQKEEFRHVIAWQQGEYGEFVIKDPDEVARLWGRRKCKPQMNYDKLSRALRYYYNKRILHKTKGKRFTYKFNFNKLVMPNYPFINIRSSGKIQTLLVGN
A digest of the protocol: as §1

Chain of ELF4 (Q99607 whole entry): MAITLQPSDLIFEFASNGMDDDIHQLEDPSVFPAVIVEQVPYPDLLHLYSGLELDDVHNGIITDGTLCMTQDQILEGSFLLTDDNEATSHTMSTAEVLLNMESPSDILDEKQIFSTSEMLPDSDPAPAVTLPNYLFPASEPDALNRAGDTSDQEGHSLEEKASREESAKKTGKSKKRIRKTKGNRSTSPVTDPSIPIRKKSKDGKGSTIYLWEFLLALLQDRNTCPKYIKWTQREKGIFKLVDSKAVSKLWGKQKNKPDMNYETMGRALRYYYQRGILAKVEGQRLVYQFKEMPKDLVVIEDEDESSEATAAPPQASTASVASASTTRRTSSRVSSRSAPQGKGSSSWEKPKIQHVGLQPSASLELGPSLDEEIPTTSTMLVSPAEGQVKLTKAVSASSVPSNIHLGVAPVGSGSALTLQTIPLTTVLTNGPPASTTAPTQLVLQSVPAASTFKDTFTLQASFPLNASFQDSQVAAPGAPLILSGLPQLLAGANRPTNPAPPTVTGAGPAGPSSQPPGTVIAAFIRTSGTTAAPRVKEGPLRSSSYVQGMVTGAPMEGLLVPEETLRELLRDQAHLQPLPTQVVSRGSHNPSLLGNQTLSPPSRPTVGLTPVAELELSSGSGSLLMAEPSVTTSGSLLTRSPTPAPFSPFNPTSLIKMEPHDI
Chain of ETV5 (P41161 whole entry): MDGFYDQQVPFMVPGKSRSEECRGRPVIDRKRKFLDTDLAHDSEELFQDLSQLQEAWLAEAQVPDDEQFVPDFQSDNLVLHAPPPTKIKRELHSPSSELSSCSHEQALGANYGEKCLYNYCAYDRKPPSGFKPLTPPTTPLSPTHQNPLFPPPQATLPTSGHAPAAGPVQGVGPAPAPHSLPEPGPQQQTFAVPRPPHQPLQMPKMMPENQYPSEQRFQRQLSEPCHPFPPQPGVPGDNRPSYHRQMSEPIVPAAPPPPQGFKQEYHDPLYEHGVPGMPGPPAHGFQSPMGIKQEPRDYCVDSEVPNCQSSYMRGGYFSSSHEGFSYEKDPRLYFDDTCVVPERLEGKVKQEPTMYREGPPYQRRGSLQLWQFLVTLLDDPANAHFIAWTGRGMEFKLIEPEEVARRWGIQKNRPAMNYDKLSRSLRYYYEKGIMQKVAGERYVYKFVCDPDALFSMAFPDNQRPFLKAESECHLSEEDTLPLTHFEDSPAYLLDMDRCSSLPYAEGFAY
Chain of ELF1 (P32519 whole entry): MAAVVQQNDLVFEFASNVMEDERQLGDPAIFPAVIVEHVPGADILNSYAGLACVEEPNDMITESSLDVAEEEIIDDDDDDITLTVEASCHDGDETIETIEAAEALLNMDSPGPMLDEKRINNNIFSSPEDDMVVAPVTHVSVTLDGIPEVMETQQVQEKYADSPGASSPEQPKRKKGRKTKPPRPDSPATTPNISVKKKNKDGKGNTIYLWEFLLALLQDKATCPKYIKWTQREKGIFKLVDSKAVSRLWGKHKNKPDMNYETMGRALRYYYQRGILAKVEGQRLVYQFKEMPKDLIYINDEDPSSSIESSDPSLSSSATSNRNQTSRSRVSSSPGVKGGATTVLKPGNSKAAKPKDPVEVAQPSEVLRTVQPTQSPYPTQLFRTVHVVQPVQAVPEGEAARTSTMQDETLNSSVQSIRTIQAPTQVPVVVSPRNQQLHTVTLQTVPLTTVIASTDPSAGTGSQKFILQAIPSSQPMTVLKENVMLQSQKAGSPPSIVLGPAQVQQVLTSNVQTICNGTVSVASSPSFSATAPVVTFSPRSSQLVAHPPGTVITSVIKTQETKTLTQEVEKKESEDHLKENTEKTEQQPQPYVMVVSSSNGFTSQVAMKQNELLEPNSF
Chain of ETV6 (P41212 whole entry): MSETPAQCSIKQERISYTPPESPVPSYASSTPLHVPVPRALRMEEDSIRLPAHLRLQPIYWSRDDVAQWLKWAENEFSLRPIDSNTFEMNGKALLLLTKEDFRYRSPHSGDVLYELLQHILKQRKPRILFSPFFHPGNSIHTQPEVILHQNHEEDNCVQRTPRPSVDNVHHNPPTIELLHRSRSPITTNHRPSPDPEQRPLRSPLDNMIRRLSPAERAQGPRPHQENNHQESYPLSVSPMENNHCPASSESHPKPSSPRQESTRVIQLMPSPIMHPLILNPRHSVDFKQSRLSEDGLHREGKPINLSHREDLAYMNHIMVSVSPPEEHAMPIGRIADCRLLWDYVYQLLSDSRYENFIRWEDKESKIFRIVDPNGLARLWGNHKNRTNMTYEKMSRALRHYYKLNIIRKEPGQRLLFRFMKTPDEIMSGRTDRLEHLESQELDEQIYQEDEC

On to GTACGA, for which the binding signal in [1] was 1.03 fold enrichment (6-mer frequency, TF over GST control); in [2], 1.14 fold enrichment (6-mer frequency, TF over GST control); in [3], 1.04 fold enrichment (6-mer frequency, TF over GST control); in [4] it was 1.08 fold enrichment (6-mer frequency, TF over GST control); in [5], 1.04 fold enrichment (6-mer frequency, TF over GST control); in assay [6], 1.05 fold enrichment (6-mer frequency, TF over GST control). In addition, the binding signal is 1.02 fold enrichment (6-mer frequency, TF over GST control) in [7]; 1.02 fold enrichment (6-mer frequency, TF over GST control) in [8]; 1.11 fold enrichment (6-mer frequency, TF over GST control) in [9]; 1.04 fold enrichment (6-mer frequency, TF over GST control) in [10]; 1.11 fold enrichment (6-mer frequency, TF over GST control) in [11]; 1.09 fold enrichment (6-mer frequency, TF over GST control) in assay [12]. Moreover, the binding signal was 1.02 fold enrichment (6-mer frequency, TF over GST control) in [13]; 1.16 fold enrichment (6-mer frequency, TF over GST control) in assay [14]; 1.05 fold enrichment (6-mer frequency, TF over GST control) in assay [15].

Consider CGCGCG, for which the binding signal in assay [1] was 1.07 fold enrichment (6-mer frequency, TF over GST control); in assay [2] it was 1.05 fold enrichment (6-mer frequency, TF over GST control); in assay [6], 1.11 fold enrichment (6-mer frequency, TF over GST control); in assay [16], 1.04 fold enrichment (6-mer frequency, TF over GST control); in assay [7], 1.01 fold enrichment (6-mer frequency, TF over GST control); in [8], 1.14 fold enrichment (6-mer frequency, TF over GST control). Further, the binding signal in assay [9] is 1 fold enrichment (6-mer frequency, TF over GST control); in assay [10], 1.14 fold enrichment (6-mer frequency, TF over GST control); in assay [11] it was 1.06 fold enrichment (6-mer frequency, TF over GST control); in [12], 1.07 fold enrichment (6-mer frequency, TF over GST control); in assay [14], 1.03 fold enrichment (6-mer frequency, TF over GST control); in assay [17], 1.1 fold enrichment (6-mer frequency, TF over GST control).
